Data: PubChem BioAssay (Tox21)
Results filed as inconclusive are left out. The source made the active and inactive calls. Unless noted, the call rests on the fitted dose curve; in most records, active means well fitted curve in the direction sought with a large enough effect in the repeat runs; inconclusive means weak or mixed curves; inactive means no such curve, though single readings can be large; an effect the other way counts as inactive or inconclusive.

Experiments:
[1] = qHTS assay to identify small molecule agonists of the peroxisome proliferator-activated receptor delta (PPARd) signaling pathway - cell viability counter screen (AID 743211); further: nearly all actives have a fitted effect of over 55% in size
In short: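 Following 5 h plating at 37 C and 5% CO2, PPARd UAS-bla HEK293H cells took up test compounds for 17 h. Viability was quantified by luminescence 30 min after CellTiter-Glo addition at room temperature.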

[2] = qHTS assay to identify small molecule antagonists of the peroxisome proliferator-activated receptor delta (PPARd) signaling pathway - cell viability counter screen (AID 743213); further: nearly all actives have a fitted effect of over 50% in size
In short: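 CellTiter-Glo was added to PPARd-bla HEK293H wells following 17 h compound treatment in the presence of 300 nM L165041. Luminescence was recorded after 30 min at room temperature.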

[3] = biological target: Peroxisome proliferator-activated receptor delta (Homo sapiens) (UniProt Q03181); test: qHTS assay to identify small molecule antagonists of the peroxisome proliferator-activated receptor delta (PPARd) signaling pathway (AID 743215; active means well fitted inhibition curve with a large enough effect in the signal ratio in the repeat runs, not every such curve was filed as active; the % refers to the signal ratio;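 further: cells stimulated with agonist L165041 at 300 nM final during compound exposure; series mostly up to about 62 µM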)
Peroxisome proliferator-activated receptor delta (Homo sapiens), sequence (Q03181 whole entry, looked up): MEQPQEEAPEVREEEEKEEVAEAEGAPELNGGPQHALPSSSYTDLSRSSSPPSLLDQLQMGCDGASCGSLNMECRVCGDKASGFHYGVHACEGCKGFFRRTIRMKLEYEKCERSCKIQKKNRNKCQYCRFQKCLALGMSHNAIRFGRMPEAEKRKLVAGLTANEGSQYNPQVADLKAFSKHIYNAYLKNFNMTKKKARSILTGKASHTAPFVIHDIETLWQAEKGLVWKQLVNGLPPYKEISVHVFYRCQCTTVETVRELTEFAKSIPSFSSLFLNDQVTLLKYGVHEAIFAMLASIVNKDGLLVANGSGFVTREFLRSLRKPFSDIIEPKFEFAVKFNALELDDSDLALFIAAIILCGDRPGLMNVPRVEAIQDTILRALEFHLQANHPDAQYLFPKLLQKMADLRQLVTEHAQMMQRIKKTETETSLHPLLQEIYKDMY
In short: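 HEK293H GeneBLAzer PPARd UAS-bla reporter cells; cpd + L165041 300 nM final, 17 h 37 C; LiveBLAzer B/G FRET substrate 2 h RT; fluorescence intensity read-out. Antagonist mode.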

[4] = biological target: Bile acid receptor (Homo sapiens) (UniProt Q96RI1); test: qHTS assay to identify small molecule antagonists of the farnesoid-X-receptor (FXR) signaling pathway (AID 743217; active means well fitted inhibition curve with a large enough effect in the signal ratio in the repeat runs, not every such curve was filed as active; the % refers to the signal ratio)
Bile acid receptor (Homo sapiens), sequence (Q96RI1 whole entry, looked up): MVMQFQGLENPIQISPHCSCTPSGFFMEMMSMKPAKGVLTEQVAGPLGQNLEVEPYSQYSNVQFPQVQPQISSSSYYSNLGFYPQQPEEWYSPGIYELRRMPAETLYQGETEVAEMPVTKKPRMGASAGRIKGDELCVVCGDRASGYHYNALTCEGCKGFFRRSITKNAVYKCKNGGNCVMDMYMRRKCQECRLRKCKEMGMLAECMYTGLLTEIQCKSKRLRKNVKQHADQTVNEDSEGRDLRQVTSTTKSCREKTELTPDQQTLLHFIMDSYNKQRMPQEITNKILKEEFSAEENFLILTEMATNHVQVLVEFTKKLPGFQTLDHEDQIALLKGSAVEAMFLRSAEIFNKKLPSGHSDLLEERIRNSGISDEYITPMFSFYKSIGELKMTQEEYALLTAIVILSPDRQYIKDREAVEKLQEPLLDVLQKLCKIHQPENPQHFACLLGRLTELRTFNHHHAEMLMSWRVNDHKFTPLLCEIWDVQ
In short: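 Read-out: beta-lactamase FRET fluorescence (LiveBLAzer B/G substrate, 2 h, room temperature) in GeneBLAzer FXR-UAS-bla HEK 293T cells. Compounds were co-dosed with 50 uM chenodeoxycholic acid (final) and incubated 16 h at 37 °C.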

[5] = qHTS assay to identify small molecule agonists of the farnesoid-X-receptor (FXR) signaling pathway - cell viability counter screen (AID 743218); further: nearly all actives have a fitted effect of over 45% in size
In short: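 Luminescence from CellTiter-Glo, read after 30 min at RT, reports viability of GeneBLAzer FXR-UAS-bla HEK 293T cells treated 16 h with compounds in the wells used for the beta-lactamase reporter.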

[6] = biological target: Bile acid receptor (Homo sapiens) (UniProt Q96RI1); test: qHTS assay to identify small molecule agonists of the farnesoid-X-receptor (FXR) signaling pathway (AID 743220; active means well fitted activation curve with a large enough effect in the signal ratio in the repeat runs, not every such curve was filed as active; the % refers to the signal ratio)
In short: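 FXR-UAS-bla HEK 293T cells carrying a UAS-driven beta-lactamase reporter were plated for 5 h at 37C/5% CO2, then exposed to DMSO-dissolved Tox21 10K compounds for 16 h at 37C. A LiveBLAzer B/G FRET substrate was loaded for 2 h at room temperature before fluorescence reading.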

[7] = qHTS assay to identify small molecule antagonists of the farnesoid-X-receptor (FXR) signaling pathway - cell viability counter screen (AID 743221; active means well fitted cell-killing curve with a large enough effect in the repeat runs, not every such curve was filed as active; further: nearly all actives have a fitted effect of over 50% in size)
In short: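 Compound effects on cell number were measured as CellTiter-Glo luminescence in HEK 293T cells expressing FXR-UAS-bla, after 16 h at 37 C with 50 uM CDCA (final).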

[8] = biological target: Vitamin D3 receptor (Homo sapiens) (UniProt P11473); test: qHTS assay to identify small molecule agonists of the vitamin D receptor (VDR) signaling pathway (AID 743222; calls by dose curve)
Vitamin D3 receptor (Homo sapiens), sequence (P11473 whole entry, looked up): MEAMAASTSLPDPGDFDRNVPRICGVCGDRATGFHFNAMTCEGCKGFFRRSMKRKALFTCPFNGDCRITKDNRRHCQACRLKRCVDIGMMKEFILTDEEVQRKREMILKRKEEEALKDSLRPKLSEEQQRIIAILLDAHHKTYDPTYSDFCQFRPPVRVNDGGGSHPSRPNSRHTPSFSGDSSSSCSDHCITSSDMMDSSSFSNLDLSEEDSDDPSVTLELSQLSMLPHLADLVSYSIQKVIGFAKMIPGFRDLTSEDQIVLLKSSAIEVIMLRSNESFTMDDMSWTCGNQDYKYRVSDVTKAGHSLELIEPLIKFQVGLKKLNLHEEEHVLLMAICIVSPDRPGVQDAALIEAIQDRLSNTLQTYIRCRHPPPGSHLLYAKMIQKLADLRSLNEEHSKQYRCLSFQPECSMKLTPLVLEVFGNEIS
In short: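 Beta-lactamase reporter readout (LiveBLAzer B/G FRET, 2 h RT) in VDR-bla cells after 16 h compound treatment at 37C, 5% CO2; cells pre-incubated 4 h before pin transfer of DMSO solutions.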

[9] = biological target: Vitamin D3 receptor (Homo sapiens) (UniProt P11473); test: qHTS assay to identify small molecule antagonists of the vitamin D receptor (VDR) signaling pathway (AID 743223; active means well fitted inhibition curve with a large enough effect in the signal ratio in the repeat runs, not every such curve was filed as active; the % refers to the signal ratio)
In short: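 Beta-lactamase activity in VDR-bla cells is measured by FRET substrate fluorescence (2 h, room temperature) after cells spend 16 h at 37C with test compound and 3 nM final 1alpha,25-dihydroxyvitamin D3.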

[10] = qHTS assay to identify small molecule agonists of the NFkB signaling pathway (AID 1159509; active means well fitted curve in the direction sought with a large enough effect in the signal ratio in the repeat runs, not every such curve was filed as active; the % refers to the signal ratio; further: series mostly up to about 61 µM)
In short: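 Agonist activity was read as beta-lactamase-driven FRET change (460 and 530 nm emission, 405 nm excitation) following 1.5 hr substrate loading at room temperature. Beforehand, ME-180 NFkB-bla reporter cells were treated with compounds for 5 hr at 37 C.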

[11] = qHTS assay to identify small molecule agonists of the NFkB signaling pathway - cell viability counter screen (AID 1159515; calls by dose curve; further: series mostly up to about 61 µM; nearly all actives have a fitted effect of over 55% in size)
In short: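 ME-180 NFkB-bla cells, 2,000/well; overnight attach; compound 5 hr, 37 C/5% CO2; LiveBLAzer substrate 1.5 hr RT; then CellTiter-Glo in same wells, 30 min RT, luminescence read.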

[12] = qHTS assay to identify small molecule agonists of the endoplasmic reticulum stress response signaling pathway (AID 1159516; active means well fitted activation curve with a large enough effect in the signal ratio in the repeat runs, not every such curve was filed as active; the % refers to the signal ratio)
In short: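 HeLa ESRE-bla reporter line; cpd 5 h, 37 C/5% CO2; LiveBLAzer B/G FRET substrate 2 h RT; ex 405, em 460/530 nm.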

[13] = qHTS assay to identify small molecule agonists of the endoplasmic reticulum stress response signaling pathway - cell viability counter screen (AID 1159517; calls by dose curve;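 further: HeLa cells carrying an ER stress response element beta-lactamase reporter; series mostly up to about 61 µM; nearly all actives have a fitted effect of over 50% in size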)
In short: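 ESRE-bla HeLa cells (1,500/well) were plated overnight at 37 C and exposed to compounds for 5 hr. After the 2 hr beta-lactamase substrate read, CellTiter-Glo went into the same wells, and luminescence was read after 30 min at room temperature.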

[14] = qHTS assay to identify small molecule antagonists of the retinoid-related orphan receptor gamma (ROR-gamma) signaling pathway - cell viability counter screen (AID 1159520); further: nearly all actives have a fitted effect of over 50% in size
In short: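 Cytotoxicity was read from cellular ATP (CellTiter-Glo luminescence) after 16 hr at 37 C with 1 uM doxycycline induction. The inducer was added 2 hr after compound transfer to Tet-on ROR gamma CHO cells.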

[15] = biological target: Nuclear receptor ROR-gamma (Homo sapiens) (UniProt P51449); test: qHTS assay to identify small molecule antagonists of the retinoid-related orphan receptor gamma (ROR-gamma) signaling pathway (AID 1159521)
In short: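 Screening format: cell-based luciferase reporter in CHO cells with doxycycline-inducible RORγ. Compound pre-exposure lasts 2 h, doxycycline is 1 uM final, induction runs 16 h at 37 C, and ONE-Glo luminescence is read.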

[16] = qHTS assay to identify small molecule agonists of the AP-1 signaling pathway - cell viability counter screen (AID 1159525; calls by dose curve; further: nearly all actives have a fitted effect of over 55% in size)
In short: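 Intracellular ATP by Cell Titer Glo luminescence (30 min, RT) in the same ME-180 AP-1-bla wells after the 5 h compound exposure at 37 °C. Normalised to tetra n-octyl ammonium bromide and DMSO controls.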

[17] = qHTS assay to identify small molecule agonists of the AP-1 signaling pathway (AID 1159526; calls by dose curve)
[18] = biological target: Peroxisome proliferator-activated receptor delta (Homo sapiens) (UniProt Q03181); test: qHTS assay to identify small molecule agonists of the peroxisome proliferator-activated receptor delta (PPARd) signaling pathway (AID 743212; calls by dose curve)
In short: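 Beta-lactamase reporter readout: a ratiometric FRET signal from the LiveBLAzer substrate after 2 h at room temperature. Compound exposure at 37 °C in PPARδ-bla HEK293H cells driven by an upstream activator sequence.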

[19] = qHTS assay to identify small molecule agonists of the vitamin D receptor (VDR) signaling pathway - cell viability counter screen (AID 743224)
In short: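 Cytotoxicity counter screen: VDR-bla cells, 16 h compound exposure at 37C, 5% CO2; CellTiter-Glo luminescence, 30 min RT, same wells as bla read.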

[20] = qHTS assay to identify small molecule antagonists of the vitamin D receptor (VDR) signaling pathway - cell viability counter screen (AID 743225); further: nearly all actives have a fitted effect of over 50% in size
In short: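 In this counter screen, VDR-bla HEK 293T cells receive test compound plus 3 nM final calcitriol for 16 h at 37C. Room-temperature steps of 2 h with the beta-lactamase substrate, then 30 min with CellTiter-Glo, precede the luminescence read.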

Measured: Potency

CCOc1ccc(NC(=O)OC(C)C)cc1OCC
inactive: [1] | [2] | [3] | [4] | [5] | [6] | [7] | [8] | [9] | [10] | [11] | [12] | [13] | [14] | [15] | [16] | [17]

CO[Si](CCCS)(OC)OC
inactive: [1] | [18] | [2] | [4] | [6] | [19] | [20] | [10] | [11] | [12] | [13] | [14] | [15] | [16] | [17]

C[C@@H]1C[C@H]2[C@@H]3C[C@H](F)C4=CC(=O)C=C[C@]4(C)[C@@]3(F)[C@@H](O)C[C@]2(C)[C@@]1(O)C(=O)CO
inactive: [1] | [2] | [5] | [7] | [8] | [9] | [20] | [10] | [11] | [12] | [13] | [14] | [15] | [16] | [17]

CNC(=O)NC
inactive: [1] | [18] | [3] | [4] | [5] | [6] | [7] | [8] | [9] | [19] | [10] | [11] | [12] | [13] | [14] | [15] | [16] | [17]

Nc1cc(Cl)cc(S(=O)(=O)O)c1O
inactive: [1] | [2] | [5] | [7] | [9] | [19] | [10] | [11] | [12] | [13] | [14] | [15] | [16] | [17]

FC(F)(F)c1ccc(Cl)cc1Cl
inactive: [1] | [2] | [7] | [8] | [9] | [19] | [10] | [11] | [12] | [13] | [14] | [15] | [16] | [17]

Cc1ccc(S(=O)(=O)NC(=O)NC2CCCCCCC2)cc1
inactive: [1] | [2] | [5] | [7] | [8] | [9] | [19] | [20] | [10] | [11] | [12] | [13] | [14] | [15] | [16] | [17]

O=C(O)/C=C/c1ccccc1
inactive: [1] | [18] | [2] | [4] | [5] | [6] | [7] | [8] | [9] | [19] | [10] | [11] | [12] | [13] | [14] | [15] | [16] | [17]

CCOC(=O)CCCCCCCCC(=O)OCC
inactive: [1] | [2] | [5] | [7] | [8] | [19] | [20] | [10] | [11] | [12] | [13] | [14] | [15] | [16] | [17]

CCN(Cc1cccc(S(=O)(=O)O)c1)c1ccccc1
inactive: [1] | [2] | [4] | [5] | [6] | [7] | [8] | [9] | [19] | [20] | [10] | [11] | [12] | [13] | [14] | [15] | [16] | [17]

C[N+](C)(C)CC(O)CCl (stereo not given)
inactive: [1] | [18] | [2] | [5] | [7] | [8] | [9] | [19] | [10] | [11] | [12] | [13] | [14] | [15] | [16] | [17]

COC(=O)CCC(=O)O
inactive: [1] | [2] | [5] | [7] | [8] | [9] | [19] | [20] | [10] | [11] | [12] | [13] | [14] | [15] | [16] | [17]

CC(C)CCCCCCOC(=O)C1CCCCC1C(=O)OCCCCCCC(C)C (stereo not given)
inactive: [1] | [18] | [2] | [4] | [5] | [6] | [7] | [8] | [9] | [19] | [10] | [11] | [12] | [13] | [14] | [15] | [16] | [17]

CC(=O)OC(C(=O)c1ccccc1)c1ccccc1 (stereo not given)
inactive: [1] | [18] | [2] | [4] | [5] | [6] | [7] | [19] | [20] | [10] | [11] | [12] | [13] | [14] | [15] | [16] | [17]

Cc1ncc([N+](=O)[O-])n1CC(O)CCl (stereo not given)
inactive: [1] | [2] | [4] | [5] | [6] | [7] | [8] | [9] | [19] | [20] | [10] | [11] | [12] | [13] | [14] | [15] | [16] | [17]
